Values without a mark were called inactive. The source made the active and inactive calls. Cut-off read from the data, not from the text of the source, unless noted: active = inhibition above about 42%; inactive = the rest.
What was measured:
[1] = StAR promoter reporter inhibitors, counter-screen for LRH-1 inverse agonist project, cell-based, luminescence, high throughput (AID 651611; in the data active = inhibition above about 28%); conditions: StAR promoter luciferase reporter counterscreen, at 3.6 µM, active compounds read high
[2] = molecular target: Nuclear receptor subfamily 5 group A member 2 (Homo sapiens) (UniProt O00482); assay: NR5A2 activity suppression in reporter cells – cell-based, luminescence, confirmation (AID 651613); conditions: cell-based LRH-1 luciferase reporter, inverse agonism; at 3.6 µM; active compounds read high;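 note: HEK293T cells co-transfected with LRH-1 and StAR promoter luciferase reporter; 0% = vehicle wells and 100% = parental cells lacking receptor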
[3] = molecular target: Steroidogenic factor 1 (Homo sapiens) (UniProt Q13285); assay: inverse agonism at SF1 nuclear receptor – cell-based, luminescence, high throughput, counter-screen for LRH-1 inverse agonist project (AID 651614; in the data active = inhibition above about 44%;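 note: cells cotransfected with StAR promoter reporter and SF1 expression vector; 0% = vehicle on cells with receptor and 100% = vehicle on cells lacking receptor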); conditions: cell-based SF1 luciferase reporter, at 3.6 µM, active compounds read high
[4] = compounds suppressing VP16-driven luciferase signal – cell-based, luminescence, high throughput, counter-screen for LRH-1 inverse agonist project (AID 651615; in the data active = inhibition above about 33%); conditions: Gal4-VP16 luciferase reporter cells, at 3.6 µM, active compounds read high

Sequence of Steroidogenic factor 1 (Homo sapiens) (Q13285 whole entry, looked up, the tested form may be a part): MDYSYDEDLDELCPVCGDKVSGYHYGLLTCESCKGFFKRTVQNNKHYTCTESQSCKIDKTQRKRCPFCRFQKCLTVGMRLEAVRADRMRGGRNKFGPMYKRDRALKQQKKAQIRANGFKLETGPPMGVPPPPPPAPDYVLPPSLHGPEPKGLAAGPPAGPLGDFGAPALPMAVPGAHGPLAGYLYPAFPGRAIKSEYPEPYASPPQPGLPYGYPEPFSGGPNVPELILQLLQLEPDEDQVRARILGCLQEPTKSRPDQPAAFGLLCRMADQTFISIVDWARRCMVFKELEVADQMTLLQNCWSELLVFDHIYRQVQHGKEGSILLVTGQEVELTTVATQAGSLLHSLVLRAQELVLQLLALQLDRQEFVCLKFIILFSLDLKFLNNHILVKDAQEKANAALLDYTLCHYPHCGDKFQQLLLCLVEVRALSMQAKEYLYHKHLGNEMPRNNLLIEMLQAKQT
Sequence of Nuclear receptor subfamily 5 group A member 2 (Homo sapiens) (O00482 whole entry, looked up): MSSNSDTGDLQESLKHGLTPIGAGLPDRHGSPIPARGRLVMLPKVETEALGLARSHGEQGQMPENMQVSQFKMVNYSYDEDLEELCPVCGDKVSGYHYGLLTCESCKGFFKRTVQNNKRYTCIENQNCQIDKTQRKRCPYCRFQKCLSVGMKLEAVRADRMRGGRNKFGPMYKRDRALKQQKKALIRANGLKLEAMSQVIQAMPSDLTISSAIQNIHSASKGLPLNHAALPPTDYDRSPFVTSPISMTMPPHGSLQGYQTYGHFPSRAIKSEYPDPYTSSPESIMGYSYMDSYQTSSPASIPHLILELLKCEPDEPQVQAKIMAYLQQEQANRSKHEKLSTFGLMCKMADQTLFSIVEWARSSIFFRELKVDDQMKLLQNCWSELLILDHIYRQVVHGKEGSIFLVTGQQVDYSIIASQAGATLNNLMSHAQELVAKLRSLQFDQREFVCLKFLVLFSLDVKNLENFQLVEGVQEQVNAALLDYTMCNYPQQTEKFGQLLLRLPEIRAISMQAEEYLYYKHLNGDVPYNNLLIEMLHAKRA

In the case of `CCOc1ccc(Cc2nnc(SCC(=O)Nc3ccc(C(C)=O)cc3)[nH]c2=O)cc1`, the inhibition [1] is reported as 1.5%, the inhibition [2] is reported as 52% (active) and the inhibition [3] is reported as 40.9%. The inhibition [4] was -7.62%.
In the case of `COc1ccc(NC(=O)CSc2ccc3c(c2)OCCO3)cc1`, the inhibition [1] is reported as 2.27%, the inhibition [2] is reported as 63.5% (active) and the inhibition [3] is reported as 56.7% (active). The inhibition [4] was -4.1%.
With `O=NN(CCc1ccncc1)c1ccc(OCc2ccccc2)cc1` the inhibition [1] was 3.58%, the inhibition [2] was 73.2% (active) and the inhibition [3] was 66.6% (active). For the same molecule, the inhibition [4] was 50.5% (active).
With `COc1ccc(Nc2nc(NCCN3CCOCC3)nc(Nc3ccc(OC)cc3)n2)cc1` the inhibition [1] was -1.42%, the inhibition [2] was 42.9% (active) and the inhibition [3] was 38.6%. For the same molecule, the inhibition [4] was 0.52%.
With `Nc1nc2ccccc2n1/N=C/c1ccc([N+](=O)[O-])s1` the inhibition [1] was -0.84%, the inhibition [2] was 61.2% (active) and the inhibition [3] was 65.1% (active). It also gave an inhibition [4] of -3.2%.
With `O=C(CSc1nnc(Cc2cccs2)n1-c1ccccc1)Nc1ccc2c(c1)OCCO2` the inhibition [1] was -2.83%, the inhibition [2] was 34.8% and the inhibition [3] was 31.1%. For the same molecule, the inhibition [4] was -2.43%.
In the case of `CN(C)S(=O)(=O)c1cccc(C(=O)OCC(=O)Nc2ccc3c(c2)OCCO3)c1`, the inhibition [1] is reported as 17.9%, the inhibition [2] is reported as 51.5% (active) and the inhibition [3] is reported as 52.3% (active). It also gave an inhibition [4] of 10.7%.
With `CC1(C)CC2CC(C)(CN2S(=O)(=O)c2ccc(C(=O)Nc3cccc(S(=O)(=O)N4CCOCC4)c3)cc2)C1` (centres undefined) the inhibition [1] was 13%, the inhibition [2] was 59% (active) and the inhibition [3] was 56.4% (active). For the same molecule, the inhibition [4] was 56% (active).
With `O=C(NCc1ccco1)c1nn(-c2ccccc2)c(=O)c2ccccc12` the inhibition [1] was 19.6%, the inhibition [2] was 57% (active) and the inhibition [3] was 53.4% (active). The inhibition [4] was -14.1%.
For `CN(CCC#N)Cc1cc(=O)oc2ccc3ccccc3c12`, the inhibition [1] was 13.8%, the inhibition [2] was 55.2% (active) and the inhibition [3] was 46.2% (active). For the same molecule, the inhibition [4] was 5.57%.
In the case of `CN(C)c1ccc(C=c2c3ccccc3n3c2c2ccccc2[n+]3C)cc1`, the inhibition [1] is reported as 54.9% (active), the inhibition [2] is reported as 107% (active) and the inhibition [3] is reported as 90.7% (active). The inhibition [4] was 91.7% (active).
With `CS(=O)(=O)N1CCCC(c2nc(-c3ccc(S(=O)(=O)NCc4ccccc4)cc3)no2)C1` (centres undefined) the inhibition [1] was -1.45%, the inhibition [2] was 54.5% (active) and the inhibition [3] was 52.7% (active). The inhibition [4] was 37.8% (active).
For `O=C(Cc1c(F)cccc1Cl)Nc1ccncc1`, the inhibition [1] was 3.12%, the inhibition [2] was 45% (active) and the inhibition [3] was 43.5% (active). It also gave an inhibition [4] of -7.58%.
`Nc1ccc(Br)c2cccnc12` gave an inhibition [1] of 3.69%, an inhibition [2] of 26.2% and an inhibition [3] of 24.8%. The inhibition [4] was -9.28%.
For `COC(=O)c1ccc(NC(=O)CN2CCN(S(=O)(=O)c3cc(Cl)ccc3OC)CC2)cc1`, the inhibition [1] was 9.56%, the inhibition [2] was 60.3% (active) and the inhibition [3] was 57.5% (active). For the same molecule, the inhibition [4] was 7.76%.
With `Cc1ccccc1NC(=O)c1ccc([N+](=O)[O-])o1` the inhibition [1] was 8.33%, the inhibition [2] was 64.8% (active) and the inhibition [3] was 57.6% (active). It also gave an inhibition [4] of -16%.
In the case of `COc1ccc(NC(=O)CSc2nnc(-c3ccccn3)n2N)cc1Cl`, the inhibition [1] is reported as 20.3%, the inhibition [2] is reported as 48.5% (active) and the inhibition [3] is reported as 49.4% (active). The inhibition [4] was 2.01%.
In the case of `Cc1ccc2[nH]c3c(c2c1)CCN1C(=O)OC(C)(C)C31C` (centres undefined), the inhibition [1] is reported as 10.6%, the inhibition [2] is reported as 53.7% (active) and the inhibition [3] is reported as 49% (active). For the same molecule, the inhibition [4] was -1.39%.
For `COc1ccc(S(=O)(=O)N2CCCCC2)cc1NC(=O)c1ccc([N+](=O)[O-])o1`, the inhibition [1] was 25.8%, the inhibition [2] was 74.9% (active) and the inhibition [3] was 68.1% (active). It also gave an inhibition [4] of 18.6%.
In the case of `C/C(=N\NC(N)=S)c1ccc(-n2ccnc2)cc1`, the inhibition [1] is reported as 10.1%, the inhibition [2] is reported as 60.5% (active) and the inhibition [3] is reported as 53.4% (active). The inhibition [4] was -13.1%.
In the case of `CC1CC(C)CN(c2cc(N(C)CCO)c([N+](=O)[O-])c3nonc23)C1` (centres undefined), the inhibition [1] is reported as 13.7%, the inhibition [2] is reported as 64.2% (active) and the inhibition [3] is reported as 63.6% (active). The inhibition [4] was -3.82%.
For `Cc1ccc(OCCC(=O)OCC(=O)Nc2ccc(N3CCOCC3)cc2)cc1`, the inhibition [1] was 16.6%, the inhibition [2] was 54.8% (active) and the inhibition [3] was 46.6% (active). It also gave an inhibition [4] of -7.59%.
For `Cc1[nH][nH]c(=O)c1N=Nc1ccc(S(N)(=O)=O)cc1`, the inhibition [1] was 20.7%, the inhibition [2] was 52.1% (active) and the inhibition [3] was 51.5% (active). The inhibition [4] was 6.39%.
`CC1(C)CC(=O)C=C(c2ccc3c(c2)OCO3)C1` showed an inhibition [1] of -7.31%, an inhibition [2] of 40.6% and an inhibition [3] of 42.1%. The inhibition [4] was 2.47%.
For `CCN(CC)S(=O)(=O)c1ccc(N2CCOCC2)c(NC(=O)c2[nH]c(C)c(C(C)=O)c2C)c1`, the inhibition [1] was 61.6% (active), the inhibition [2] was 51.5% (active) and the inhibition [3] was 25.8%. It also gave an inhibition [4] of -200%.
For `COc1cc([N+](=O)[O-])ccc1NC(=O)Cn1ccsc1=N`, the inhibition [1] was 4.07%, the inhibition [2] was 59.9% (active) and the inhibition [3] was 57.6% (active). For the same molecule, the inhibition [4] was -3.33%.
In the case of `CCC(C)NC(=O)c1ccc2c(c1)N(Cc1ccccc1)C(=O)CS2` (centres undefined), the inhibition [1] is reported as 7.12%, the inhibition [2] is reported as 49.2% (active) and the inhibition [3] is reported as 51.5% (active). It also gave an inhibition [4] of 3.22%.
In the case of `CCOc1ccc(NC(=O)CSc2nc(O)c(C)c(=O)n2-c2ccc(F)cc2)cc1`, the inhibition [1] is reported as 5.33%, the inhibition [2] is reported as 60.6% (active) and the inhibition [3] is reported as 50.6% (active). The inhibition [4] was -14.2%.
In the case of `Cc1cc2oc(=O)cc(-c3ccccc3)c2c(C)c1-c1ccc(CO)cc1`, the inhibition [1] is reported as 10.8%, the inhibition [2] is reported as 71.5% (active) and the inhibition [3] is reported as 63.6% (active). It also gave an inhibition [4] of 16.8%.
With `O=c1[nH]c(Nc2ccc3c(c2)OCCO3)nnc1Cc1ccccc1` the inhibition [1] was 0.14%, the inhibition [2] was 59.5% (active) and the inhibition [3] was 37.8%. For the same molecule, the inhibition [4] was -12.8%.
With `Clc1ccccc1-c1nnc2sc(-c3ccncc3)nn12` the inhibition [1] was 15.3%, the inhibition [2] was 52.6% (active) and the inhibition [3] was 50.9% (active). It also gave an inhibition [4] of 3.81%.
In the case of `Cc1ccc(NC(=O)CSc2nnc([C@@H]3CCCN3C(=O)OC(C)(C)C)o2)c(C)c1`, the inhibition [1] is reported as 13.8%, the inhibition [2] is reported as 58% (active) and the inhibition [3] is reported as 54.5% (active). For the same molecule, the inhibition [4] was -1.31%.
For `Cc1ccc(NNC(N)=S)cc1Cl`, the inhibition [1] was 11.6%, the inhibition [2] was 53.4% (active) and the inhibition [3] was 50.5% (active). For the same molecule, the inhibition [4] was 1.11%.
For `CCOc1ccc(CCNC(=O)COC(=O)CCc2cc(OC)c(OC)c(OC)c2)cc1OCC`, the inhibition [1] was 2.32%, the inhibition [2] was 50.1% (active) and the inhibition [3] was 47.2% (active). For the same molecule, the inhibition [4] was 2.92%.
For `Oc1[nH]c2ccc(Br)cc2c1N=NC(=S)N1CCOCC1`, the inhibition [1] was 83.2% (active), the inhibition [2] was 93.8% (active) and the inhibition [3] was 87.7% (active). For the same molecule, the inhibition [4] was 55.5% (active).
With `Cc1onc(-c2c(F)cccc2Cl)c1C(=O)c1ccc(F)cc1` the inhibition [1] was 2%, the inhibition [2] was 46.1% (active) and the inhibition [3] was 46.2% (active). The inhibition [4] was -8.21%.
In the case of `Cc1cc(C)n(-c2nc(Nc3ccccc3C(F)(F)F)nc(-n3nc(C)cc3C)n2)n1`, the inhibition [1] is reported as 20.8%, the inhibition [2] is reported as 21.6% and the inhibition [3] is reported as 24.5%. For the same molecule, the inhibition [4] was -0.49%.
In the case of `COc1ccc(NC(=O)CSc2nc(O)cc(=O)n2-c2ccccc2OC)cc1`, the inhibition [1] is reported as 4.7%, the inhibition [2] is reported as 47.5% (active) and the inhibition [3] is reported as 38.3%. It also gave an inhibition [4] of 2.37%.
In the case of `CC(C)CNC(=O)COC(=O)c1c2c(nc3ccccc13)/C(=C/c1cccs1)CC2`, the inhibition [1] is reported as -15.9%, the inhibition [2] is reported as 4.19% and the inhibition [3] is reported as -12.8%. The inhibition [4] was -8.73%.
For `O=C(COC(=O)Cc1ccc(F)cc1)NCCc1ccccc1`, the inhibition [1] was 3.74%, the inhibition [2] was 37.8% and the inhibition [3] was 36.3%. The inhibition [4] was -0.51%.
In the case of `Cc1onc(-c2c(F)cccc2Cl)c1C(=O)c1ccccc1O`, the inhibition [1] is reported as 7.24%, the inhibition [2] is reported as 51.3% (active) and the inhibition [3] is reported as 49.1% (active). It also gave an inhibition [4] of -0.7%.

Reference: PubChem BioAssay
